The entries come from a sample that favours hits as a whole.
Dicer processing: human Dicer pre-microRNA cleavage inhibition; Q9UPY3; cat-ELCCA pre-miR-21 Dicer processing, chemiluminescence; stronger effect = higher value; z-score at 25 µM; actives 6% (n = 47,000); in the data active = z-score above about 3, passing the limit was not always enough;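 also: higher signal means more uncleaved substrate so more Dicer inhibition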
Large screens that a line does not name were inactive.

O=C(O)/C=C\C(=O)NCc1csc2ccccc12	Dicer processing 5.3
COc1ccc(Nc2nc(-c3ccncc3)cs2)cc1	none
Cc1nsc(-c2ccc(Cl)cc2)n1	none
CN1CCN(CC(=O)N2c3ccccc3Sc3ccc(Cl)cc32)CC1	none
C/C(=N\NC(=O)c1ccccc1)c1ccccc1O	none
COc1ccc(-c2csc(Nc3ccc(N(C)C)cc3)n2)cc1	none
O=C1OC(c2ccc(Cl)cc2)=N/C1=C/c1cccc([N+](=O)[O-])c1	Dicer processing 3.63
CCOc1ccc(S(=O)(=O)n2c(C)nc3ccccc32)cc1	none
O=C1c2ccccc2C(=O)N1CC12CC3CC(CC(Br)(C3)C1)C2	none
CC(=O)n1c2c(c3ccccc31)OC(N)=C(C#N)C2c1ccc(Cl)cc1 (stereo unspecified)	none
CCOc1cc(C2Nc3ccccc3NC3=C2C(=O)CC(c2ccccc2)C3)ccc1O (stereo unspecified)	none
CN(C)/C=N/c1nnc(Sc2nc3cc(Cl)ccc3s2)s1	none
COc1ccc(C(=O)OCC(=O)c2ccc(Br)cc2)cc1OC	none
CN(C(=O)CN1CCOCC1)n1cnc2ccsc2c1=O	none
CS(=O)(=N/C=C(\C#N)C(=O)c1ccco1)c1ccc(Cl)cc1 (stereo unspecified)	none
COc1cc2ncnc(N3CCCC3)c2cc1OC	none
N#Cc1c(-c2ccccc2)c2c([nH]c1=O)-c1ccccc1CC2	none
CCCCc1nc(S(=O)(=O)c2ccc(C)cc2)c(N(C)C)o1	none
CCCCCN1C(C(=O)c2ccccc2)=C(NC(=O)C(C)(C)C)c2ccccc2S1(=O)=O	none
CCSCCOC(=O)C1=C(C)NC2=C(C(=O)CCC2)C1c1ccc(OC)c(OC)c1 (stereo unspecified)	Dicer processing 4.84
COc1cccc(C2Oc3ccccc3C3CC(c4ccccc4O)=NN32)c1 (stereo unspecified)	none
O=C(c1ccc(F)cc1)C(C(=O)N1CCN(C/C=C/c2ccccc2)CC1)n1ccccc1=O (stereo unspecified)	none
CCCc1c(C(=O)Nc2nc(-c3ccc(C)c(Cl)c3)c(C)s2)cnn1-c1ccccc1	none
CCCOc1nc2c(c(=O)n(C)c(=O)n2C)n1C(C)c1ccccc1 (stereo unspecified)	Dicer processing 3.5
N[C@@H](CCCC(=O)O)C(=O)O	none
Cc1ccc2c(c1)C1C=CCC1C(c1ccccc1Cl)N2 (stereo unspecified)	Dicer processing 4.1
CCOC(=O)C1=C(C)NC2=C(C(=O)c3ccccc32)C1c1ccccc1OC (stereo unspecified)	none
CCOc1ccc(-c2n[nH]c(C)c2-c2ccccc2)c(O)c1	Dicer processing 5.1
CCOC(=O)c1c(N)oc2c(-c3ccc(CC)cc3)c3c(C(=O)OCC)c(N)oc3cc12	none
COC(=O)C1=C(C)NC2=C(C(=O)CC(c3ccccc3)C2)C1c1ccccc1Br (stereo unspecified)	Dicer processing 7.6
CCOc1ccccc1C1C(C(=O)OC(C)C)=C(C)Nc2nnnn21 (stereo unspecified)	Dicer processing 4.49
CCOC(=O)n1c(=S)oc2ccccc21	none
CC1=C(C(=O)OC2CCCC2)C(c2ccccc2)C2=C(CC(c3ccccc3)CC2=O)N1 (stereo unspecified)	Dicer processing 3.1
Fc1ccccc1-c1ncc(-c2ccc(Br)cc2)o1	none
CCOC(=O)C1=C(C)Nc2nnnn2C1c1ccccc1 (stereo unspecified)	Dicer processing 3.06
Cc1ccc2c(c1)NC(c1ccc([N+](=O)[O-])s1)O2 (stereo unspecified)	none
CCOC(=O)c1sc(SC(C)C)c2c1-c1ccccc1N(C)S2(=O)=O	none
COc1ccc(OC(=O)c2c(C)nn(-c3ccccc3)c2C)cc1	none
CCSCCOC(=O)C1=C(C)NC2=C(C(=O)CC(c3ccccc3)C2)C1c1cccc(F)c1 (stereo unspecified)	Dicer processing 3.7
O=C(NCc1ccc2c(c1)OCO2)Nc1ccc(OCc2ccccc2)cc1	none
CCC/C(O)=C(/C=N/c1ccc(C(=O)OC)o1)C(=O)OCC	none
O=C1c2c(O)cccc2Cc2cccc(O)c21	none
Cc1ccc(/C=N/NS(=O)(=O)c2ccc(C)cc2)cc1	none
COc1ccccc1C(=O)Oc1ccc2c(=O)c(Oc3ccccc3Br)coc2c1	none
COc1ccc(Sc2nc(C)c(-c3csc(C)n3)cc2C#N)cc1	none
CSc1nc(N)nc(-c2cc(Cl)cc(Cl)c2)n1	none
CCCCSc1nnc2c(n1)OC(C)=Nc1ccc(Br)cc1-2	none
O=[N+]([O-])c1cc(Cl)c(-n2cccc2)c(Cl)c1	none
Cc1nn2c(=O)c(NC(=O)c3ccc(C(C)(C)C)cc3)cnc2s1	none
COc1ccc(CCN=C(N)N)cc1OC	none
CC1=CC(C)(C)N(C(=O)NC2CCCCC2)c2ccccc21	none
CCOC(=O)CSC(=S)Nc1ccc(C)cc1C	none
CCOc1ccc(C2C(C(=O)OC)=C(C)N=C3SCCC(=O)N32)cc1 (stereo unspecified)	none
CCOC(=O)c1sc(Nc2nc(C)c(CC)c(OC)n2)nc1C	none
Cc1nnsc1-c1nc2cccc(C)c2c(=O)o1	Dicer processing 3.38
COc1cc(/C=N/Nc2nc3c(c(=O)n(Cc4ccccc4)c(=O)n3C)n2C)ccc1O	none
COc1ccc(OC)c(C(=O)CC2(O)C(=O)N(Cc3ccccc3)c3ccccc32)c1 (stereo unspecified)	none
Cn1c(SCc2cccc(C#N)c2)nnc1C(F)(F)F	none
COc1ccc(OC)c(NC(=O)CSc2nc3ccccc3nc2N2CCCC2)c1	none
CC(C)=CC(NCc1ccccc1O)C(=O)O (stereo unspecified)	none
Cc1ccc(C(=O)OCC(=O)C(C)(C)C)cc1N1C(=O)c2c(C)nc3ccccc3c2C1=O	Dicer processing 3.22
COc1ccc2nc(N)sc2c1	none
CC(C)C(=O)N1c2ccccc2NC2=C(C(=O)CC(C)(C)C2)C1c1cccc(F)c1 (stereo unspecified)	none
CCCCCCNC(=O)NC(Cc1ccccc1)C(=O)OCC (stereo unspecified)	none
COc1cccc(C2NC(=O)c3c(sc4c3CCN(C)C4)N2)c1O (stereo unspecified)	none
CC1Cc2cc(/C(O)=C3/C(=O)C(=O)N(CCN(C)C)C34C(=O)N(C)c3ccccc34)ccc2O1 (stereo unspecified)	Dicer processing 4.4
CCOc1cc(C2C(C(=O)OC3CCCC3)=C(C)NC3=C2C(=O)CCC3)cc(Br)c1O (stereo unspecified)	none
COc1cc2c(cc1OC)C(/C=C1\SC(C(=O)c3cccs3)=NN1c1ccc(C)cc1)=NCC2	none
O=S(=O)(c1ccc(NC(=S)NC2CCCCC2)cc1)N1CCCCC1	none
c1cnc(N2CCN(Cc3ccc4c(c3)OCO4)CC2)nc1	none
O=[N+]([O-])c1ccsc1NCc1ccccc1	none
CCOc1ccc(C2c3c(oc4ccc(F)cc4c3=O)C(=O)N2c2nc(C)c(C(=O)OC)s2)cc1 (stereo unspecified)	none
COc1ccc(C2Nc3ccc(C)cc3-c3cc(C)nn32)c(OC)c1 (stereo unspecified)	none
CC1C/C(=N\Nc2ccc(I)cc2)c2cc(Cl)ccc2S1(=O)=O (stereo unspecified)	Dicer processing 3.98
